Assay results: PubChem BioAssay AID1159580 (chemical genetic matrix, 2015)
Among all 5,500 compounds or so, about 2,000 (36%) were called active. Roughly 18% stayed inconclusive and do not appear here. No stated cut-off is given here; in the data, active means normalized growth mostly below about 0.91 (no sharp cut-off); inconclusive means no clear call, values can overlap the other calls; inactive means mostly above about 0.92. Some of the results follow.

Assay: chemical genetic growth profiling, strain panel (AID 1159580);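 further: tested at 20 µM; growth read once vehicle control cultures reached saturation at 30 °C; 1 = growth at the plate median or of vehicle wells; lower values mean less growth of the strain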
Settings: growth OD
[1] = S. cerevisiae deletion strains, locus YAL013W, strain DEP1, active compounds read low
[2] = S. cerevisiae deletion strains, locus YBR229C, strain ROT2, active compounds read low
[3] = S. cerevisiae deletion strains, locus YCL061C, strain MRC1, active compounds read low
[4] = S. cerevisiae deletion strains, locus YDL101C, strain DUN1, active compounds read low
[5] = S. cerevisiae deletion strains, locus YDR150W, strain NUM1, active compounds read low
[6] = S. cerevisiae deletion strains, locus YEL061C, strain CIN8, active compounds read low
[7] = S. cerevisiae deletion strains, locus YGR078C, strain PAC10, active compounds read low
[8] = S. cerevisiae deletion strains, locus YHR030C, strain SLT2, active compounds read low
[9] = S. cerevisiae deletion strains, locus YHR087W, strain rtc3, active compounds read low
[10] = S. cerevisiae deletion strains, locus YJR043C, strain POL32, active compounds read low
[11] = S. cerevisiae deletion strains, locus YJR075W, strain HOC1, active compounds read low
[12] = S. cerevisiae deletion strains, locus YKL190W, strain CNB1, active compounds read low
[13] = S. cerevisiae deletion strains, locus YLR039C, strain RIC1, active compounds read low
[14] = S. cerevisiae deletion strains, locus YLR058C, strain SHM2 (second series), active compounds read low
[15] = S. cerevisiae deletion strains, locus YLR085C, strain ARP6, active compounds read low
[16] = S. cerevisiae deletion strains, locus YLR262C, strain YPT6, active compounds read low
[17] = S. cerevisiae deletion strains, locus YML094W, strain GIM5, active compounds read low
[18] = S. cerevisiae deletion strains, locus YMR219W, strain ESC1, active compounds read low
[19] = S. cerevisiae deletion strains, locus YMR263W, strain SAP30, active compounds read low
[20] = S. cerevisiae deletion strains, locus YMR307W, strain GAS1, active compounds read low
[21] = S. cerevisiae deletion strains, locus YNL128W, strain TEP1, active compounds read low
[22] = S. cerevisiae deletion strains, locus YNL153C, strain GIM3, active compounds read low
[23] = S. cerevisiae deletion strains, locus YNL298W, strain CLA4 (second series), active compounds read low
[24] = S. cerevisiae deletion strains, locus YNL322C, strain KRE1, active compounds read low
[25] = S. cerevisiae deletion strains, locus YNR030W, strain Alg12, active compounds read low
[26] = S. cerevisiae deletion strains, locus YPL055C, strain LGE1, active compounds read low
[27] = S. cerevisiae deletion strains, locus YPL241C, strain CIN2, active compounds read low
[28] = S. cerevisiae deletion strains, locus YPR135W, strain CTF4, active compounds read low

Measured: normalized growth

Cc1ccc2cc(NC(=O)c3ccco3)ccc2n1
inactive: [1] 0.987 | [2] 0.998 | [3] 0.991 | [4] 1.02 | [5] 0.901 | [7] 0.989 | S. cerevisiae deletion strains, locus YGR229C, strain SMI1, active compounds read low 0.989 | [9] 1.01 | [10] 0.998 | [11] 0.994 | [13] 0.972 | [14] 1.01 | [16] 1.01 | [17] 0.96 | [18] 1 | [19] 0.938 | [21] 0.962 | [22] 1 | [24] 1.01 | [26] 0.92
active: [6] 0.895 | [8] 0.309 | [12] 0.9 | [15] 0.286 | [20] 0.518 | [23] 0.807 | [25] 0.841 | [27] 0.804 | [28] 0.385

O=C(Nc1ccc(F)c(Cl)c1)c1ccccc1O
active: S. cerevisiae deletion strains, locus YBL105C, strain PKC1, active compounds read low 0.897 | S. cerevisiae deletion strains, locus YBR135W, strain CKS1, active compounds read low 0.888 | S. cerevisiae deletion strains, locus YDL017W, strain CDC7, active compounds read low 0.895 | S. cerevisiae deletion strains, locus YDL108W, strain KIN28, active compounds read low 0.896 | S. cerevisiae deletion strains, locus YDL132W, strain cdc53, active compounds read low 0.879 | S. cerevisiae deletion strains, locus YDR052C, strain DBF4, active compounds read low 0.884 | S. cerevisiae deletion strains, locus YDR226W, strain ADK1, active compounds read low 0.877 | S. cerevisiae deletion strains, locus YFL009W, strain cdc4, active compounds read low 0.888 | S. cerevisiae deletion strains, locus YFR003C, strain YPI1, active compounds read low 0.897 | S. cerevisiae deletion strains, locus YFR028C, strain CDC14, active compounds read low 0.884 | [8] 0.768 | S. cerevisiae deletion strains, locus YJR016C, strain ILV3, active compounds read low 0.895 | S. cerevisiae deletion strains, locus YKL193C, strain SDS22, active compounds read low 0.885 | S. cerevisiae deletion strains, locus YLR113W, strain HOG1, active compounds read low 0.669 | S. cerevisiae deletion strains, locus YNL006W, strain LST8, active compounds read low 0.893 | S. cerevisiae deletion strains, locus YPL209C, strain IPL1, active compounds read low 0.895 | S. cerevisiae deletion strains, locus YPL256C, strain CLN2, active compounds read low 0.756 | S. cerevisiae deletion strains, locus YPR025C, strain CCL1, active compounds read low 0.894
inactive: S. cerevisiae deletion strains, locus YAR019C, strain CDC15, active compounds read low 0.9 | S. cerevisiae deletion strains, locus YBR136W, strain MEC1, active compounds read low 0.899 | S. cerevisiae deletion strains, locus YBR160W, strain CDC28, active compounds read low 0.899 | S. cerevisiae deletion strains, locus YDL028C, strain MPS1, active compounds read low 0.897 | [4] 0.951 | S. cerevisiae deletion strains, locus YDL214C, strain PRR2, active compounds read low 0.83 | S. cerevisiae deletion strains, locus YDR054C, strain cdc34, active compounds read low 0.885 | S. cerevisiae deletion strains, locus YDR477W, strain SNF1, active compounds read low 0.834 | S. cerevisiae deletion strains, locus YER123W, strain YCK3, active compounds read low 0.76 | S. cerevisiae deletion strains, locus YER133W, strain GLC7, active compounds read low 0.862 | S. cerevisiae deletion strains, locus YFL029C, strain CAK1, active compounds read low 0.884 | S. cerevisiae deletion strains, locus YFR019W, strain FAB1, active compounds read low 0.904 | S. cerevisiae deletion strains, locus YGR040W, strain KSS1, active compounds read low 0.819 | S. cerevisiae deletion strains, locus YGR052W, strain FMP48, active compounds read low 0.8 | S. cerevisiae deletion strains, locus YGR092W, strain DBF2, active compounds read low 0.519 | S. cerevisiae deletion strains, locus YHR079C, strain IRE1, active compounds read low 0.632 | S. cerevisiae deletion strains, locus YHR082C, strain KSP1, active compounds read low 0.76 | S. cerevisiae deletion strains, locus YHR205W, strain SCH9, active compounds read low 0.747 | S. cerevisiae deletion strains, locus YIL147C, strain SLN1, active compounds read low 0.895 | S. cerevisiae deletion strains, locus YJL095W, strain BCK1, active compounds read low 0.676 | S. cerevisiae deletion strains, locus YJL128C, strain PBS2, active compounds read low 0.846 | S. cerevisiae deletion strains, locus YJL157C, strain FAR1, active compounds read low 0.803 | S. cerevisiae deletion strains, locus YJR066W, strain TOR1 (second series), active compounds read low 0.882 | S. cerevisiae deletion strains, locus YJR066W, strain TOR1, active compounds read low 0.745 | S. cerevisiae deletion strains, locus YKL048C, strain ELM1, active compounds read low 0.893 | S. cerevisiae deletion strains, locus YKL067W, strain YNK1, active compounds read low 0.825 | S. cerevisiae deletion strains, locus YKL101W, strain HSL1, active compounds read low 0.807 | S. cerevisiae deletion strains, locus YKL203C, strain TOR2, active compounds read low 0.863 | S. cerevisiae deletion strains, locus YLR133W, strain CKI1, active compounds read low 0.762 | S. cerevisiae deletion strains, locus YLR403W, strain SFP1, active compounds read low 0.743 | S. cerevisiae deletion strains, locus YML070W, strain DAK1, active compounds read low 0.777 | S. cerevisiae deletion strains, locus YMR001C, strain CDC5, active compounds read low 0.891 | S. cerevisiae deletion strains, locus YMR205C, strain PFK2 (second series), active compounds read low 0.769 | S. cerevisiae deletion strains, locus YMR277W, strain FCP1, active compounds read low 0.9 | S. cerevisiae deletion strains, locus YNL020C, strain ARK1, active compounds read low 0.745 | S. cerevisiae deletion strains, locus YNL161W, strain CBK1, active compounds read low 0.904 | S. cerevisiae deletion strains, locus YNL183C, strain NPR1, active compounds read low 0.759 | S. cerevisiae deletion strains, locus YNL207W, strain RIO2, active compounds read low 0.893 | S. cerevisiae deletion strains, locus YNL222W, strain SSU72, active compounds read low 0.906 | S. cerevisiae deletion strains, locus YNL307C, strain MCK1 (second series), active compounds read low 0.833 | S. cerevisiae deletion strains, locus YOL078W, strain AVO1, active compounds read low 0.897 | S. cerevisiae deletion strains, locus YOL136C, strain PFK27, active compounds read low 0.846 | S. cerevisiae deletion strains, locus YOR061W, strain CKA2, active compounds read low 0.842 | S. cerevisiae deletion strains, locus YOR119C, strain RIO1, active compounds read low 0.936 | S. cerevisiae deletion strains, locus YOR231W, strain MKK1, active compounds read low 0.829 | S. cerevisiae deletion strains, locus YOR329C, strain SCD5, active compounds read low 0.913 | S. cerevisiae deletion strains, locus YPL031C, strain PHO85, active compounds read low 0.796 | S. cerevisiae deletion strains, locus YPL153C, strain RAD53, active compounds read low 0.799 | S. cerevisiae deletion strains, locus YPL204W, strain HRR25, active compounds read low 0.797 | S. cerevisiae deletion strains, locus YPR106W, strain ISR1, active compounds read low 0.911 | S. cerevisiae deletion strains, locus YPR111W, strain DBF20, active compounds read low 0.887 | S. cerevisiae deletion strains, strain NNK1, active compounds read low 0.899 | S. cerevisiae deletion strains, strain TSCII, active compounds read low 0.892

CCc1ccccc1NC(C)=O
inactive: [1] 1.04 | [2] 1 | [4] 1.01 | [5] 1.01 | [6] 1.02 | [7] 1 | [8] 1.08 | [9] 1.01 | S. cerevisiae deletion strains, locus YJL187C, strain SWE1, active compounds read low 1 | [10] 0.995 | [11] 0.997 | [13] 0.992 | [14] 0.997 | [15] 1.01 | [16] 1.06 | [17] 1.03 | [18] 1.01 | [19] 0.998 | [20] 0.972 | [22] 1.01 | [23] 1.03 | [24] 0.993 | [25] 1.03 | [26] 0.901 | [27] 1.01 | [28] 1.24 | S. cerevisiae strains, strain wild type, active compounds read low 0.985

O=C(Nc1ccccc1)NC1CCCC1
inactive: [1] 1.02 | [2] 0.983 | [3] 1.02 | [4] 0.989 | S. cerevisiae deletion strains, locus YDL134C, strain PPH21, active compounds read low 1.01 | [5] 0.983 | [6] 0.965 | [7] 1.01 | [8] 1.07 | [9] 0.997 | [10] 1.04 | [11] 0.992 | [12] 0.991 | [13] 1.01 | [14] 0.997 | [15] 0.991 | [16] 1.05 | [17] 0.96 | [18] 0.997 | [19] 1.01 | [20] 1.03 | [21] 0.941 | [22] 1.01 | [23] 0.985 | [24] 0.996 | [25] 1 | [26] 1.02 | [27] 0.99 | [28] 1.13
